Reference: PubChem BioAssay (NCI)
Compounds without any hit were thinned out: in the full panel of roughly 83,000, 20% have a hit.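 Percent growth is the endpoint: 0 to 100 indicates growth inhibition (40 means 60% inhibition), 0 means no net growth, and negative values indicate cell death.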 Calls of active or inactive are those of the source. The calls were made as follows: active = growth percent below 10; inactive = the rest.

Tests used:
Assay in all cases: NCI-60 one-dose screen, 48 h (100 = growth as untreated, 0 = no growth, -100 = all killed)
SK-MEL-2 melanoma = settings: 10 µM unless noted
EKVX NSCLC = settings: 10 µM
SN12C renal = settings: 10 µM unless noted
UO-31 renal = settings: 10 µM unless noted
TK-10 renal = settings: 10 µM unless noted
ACHN renal = settings: 10 µM unless noted
CAKI-1 renal = settings: 10 µM unless noted
A498 renal = settings: 10 µM unless noted
CCRF-CEM leukemia = settings: 10 µM
MOLT-4 leukemia = settings: 10 µM unless noted

Measured: growth

CCn1cc(C(=O)O)c(=O)c2cc(F)c(N3CCN(S(=O)(=O)c4ccc(Cl)cc4)CC3)cc21
inactive: SK-MEL-2 melanoma 43.8% | EKVX NSCLC 78.1% | SN12C renal 11.6% | UO-31 renal 51.1% | TK-10 renal 53.6% | ACHN renal 28.7% | CAKI-1 renal 43.6% | MOLT-4 leukemia 23.6%
active: A498 renal -6.18% | CCRF-CEM leukemia -0.845%

O=C1C(=O)c2ccccc2C(O)=C1CCCc1ccc(C2CCCC2)cc1
inactive: SK-MEL-2 melanoma 33.2% | EKVX NSCLC 27% | SN12C renal 49.5% | UO-31 renal 45.8% | TK-10 renal 36.7% | ACHN renal 30.8% | CAKI-1 renal 67.8% | A498 renal 24.2% | CCRF-CEM leukemia 24.4% | MOLT-4 leukemia 14.1%

O=C(N/N=C\c1ccc(Cl)cc1)C(=O)N/N=C\c1ccc(Cl)cc1
inactive: SK-MEL-2 melanoma 98.4% | EKVX NSCLC 102% | SN12C renal 90.8% | UO-31 renal 78.3% | TK-10 renal 105% | ACHN renal 96.8% | CAKI-1 renal 94.6% | A498 renal 101% | CCRF-CEM leukemia 90.7% | MOLT-4 leukemia 98.1%

CCOC(=O)c1c(C)oc2ncnc(Nc3ccc(NC(=O)Nc4cccc(Cl)c4)cc3)c12
inactive: SK-MEL-2 melanoma 72.7% | EKVX NSCLC 72.3% | SN12C renal 74% | UO-31 renal 50.4% | TK-10 renal 79.2% | ACHN renal 57.5% | CAKI-1 renal 90.8% | A498 renal 63% | CCRF-CEM leukemia 31.5% | MOLT-4 leukemia 49.3%

CC(C)(C)c1ccc([I+]c2ccc(C(C)(C)C)cc2)cc1
inactive: EKVX NSCLC 15.6% | UO-31 renal 62.8% | TK-10 renal 23.5% | ACHN renal 47.3% | CAKI-1 renal 87.6% | MOLT-4 leukemia 12.1%
active: SK-MEL-2 melanoma -2.7% | SN12C renal 3.97% | A498 renal -2.59% | CCRF-CEM leukemia 9.22%

O=C(/C=C/c1ccc(Br)cc1)c1ccccc1
inactive: SK-MEL-2 melanoma 103% | EKVX NSCLC 109% | SN12C renal 91.6% | UO-31 renal 80.3% | TK-10 renal 64% | ACHN renal 100% | CAKI-1 renal 101% | A498 renal 77.4% | CCRF-CEM leukemia 81.6% | MOLT-4 leukemia 92.3%

OCC(O)C(O)CC1SCCS1 (stereo not given)
inactive: SK-MEL-2 melanoma 107% | EKVX NSCLC 97.2% | SN12C renal 97.9% | UO-31 renal 78% | TK-10 renal 96.5% | ACHN renal 103% | CAKI-1 renal 98% | A498 renal 101% | CCRF-CEM leukemia 90.6% | MOLT-4 leukemia 84.8%

Cc1nc(NC(=O)NC2CCCCC2)sc1C(=O)NN
inactive: SK-MEL-2 melanoma 21.7% | EKVX NSCLC 119% | SN12C renal 106% | UO-31 renal 84% | ACHN renal 97.8% | CAKI-1 renal 132% | A498 renal 118% | CCRF-CEM leukemia 112% | MOLT-4 leukemia 116%
active: TK-10 renal -14.2%

Oc1ccccc1/C=N/N=C\c1ccccc1Cl
inactive: SK-MEL-2 melanoma 102% | EKVX NSCLC 75.9% | SN12C renal 92.6% | UO-31 renal 40.5% | TK-10 renal 132% | ACHN renal 95.8% | CAKI-1 renal 86.8% | A498 renal 141% | MOLT-4 leukemia 61.3%
active: CCRF-CEM leukemia 1.42%

COc1cc(OC)c2c(=O)cc(-c3ccccc3)oc2c1
inactive: SK-MEL-2 melanoma 103% | EKVX NSCLC 103% | SN12C renal 93% | UO-31 renal 70.2% | TK-10 renal 85.9% | ACHN renal 103% | CAKI-1 renal 86.4% | A498 renal 77.1% | CCRF-CEM leukemia 26.9% | MOLT-4 leukemia 80.4%

CCCCCCCCCCCCCCCC[n+]1cccc(C#N)c1
active: CCRF-CEM leukemia -26% | MOLT-4 leukemia -13.3%
inactive: SK-MEL-2 melanoma 97.7% | EKVX NSCLC 98% | SN12C renal 96.9% | UO-31 renal 67.6% | TK-10 renal 69.3% | ACHN renal 39.2% | CAKI-1 renal 73% | A498 renal 86.6%

Cc1ccc(C(C)C)c(OCc2ccc(C(=O)N/N=C/c3cccc(O)c3O)cc2)c1
active: CCRF-CEM leukemia 6.92% | MOLT-4 leukemia 7.88%
inactive: SK-MEL-2 melanoma 71.5% | EKVX NSCLC 49.1% | SN12C renal 35% | UO-31 renal 16.1% | TK-10 renal 74% | ACHN renal 12.8% | CAKI-1 renal 31.6% | A498 renal 90.2%

CCCCCSc1ccc2nc(NC(=O)OCCC)sc2c1
inactive: SK-MEL-2 melanoma 51.7% | EKVX NSCLC 34.2% | SN12C renal 57.4% | UO-31 renal 51.8% | TK-10 renal 70.1% | ACHN renal 42.8% | CAKI-1 renal 32.4% | A498 renal 11.2% | CCRF-CEM leukemia 20.3% | MOLT-4 leukemia 30.7%

CCOC(=O)c1cc(-c2ccc(OC)cc2)[nH]c1NNC(=O)CCOC
inactive: SK-MEL-2 melanoma 103% | EKVX NSCLC 101% | SN12C renal 107% | UO-31 renal 77% | TK-10 renal 63.7% | ACHN renal 107% | CAKI-1 renal 88.8% | A498 renal 77.8% | CCRF-CEM leukemia 57.8% | MOLT-4 leukemia 58.1%
